In PubChem BioAssay (EPA / NIEHS):
Results filed as inconclusive are left out. Calls of active or inactive are those of the source. The calls were made as follows, unless noted: active = hit-call score of the fitted dose curve at least 0.9, where 1 is the maximum; inactive = score below 0.9.

Tests used:
[1] = read-out: Basic fibroblast growth factor (bFGF), FGF2 (gene 2247); assay: BSK_MyoF_bFGF: BioMAP Diversity Plus: MyoF Assay for Basic fibroblast growth factor (bFGF) Biomarker Activity (AID 2284246); conditions: primary human lung fibroblasts
Procedure: BSK_MyoF is a cell-based, multiplexed-readout assay that uses lung fibroblasts, a human […] primary cell, with measurements taken at 24 hours after chemical dosing in a microplate: 96-well plate.BSK_MyoF_bFGF is an assay component measured in the BSK_MyoF assay. It measures bFGF antibody related to regulation of gene expression using ELISA technology.Data from the assay component BSK_MyoF_bFGF was analyzed at the endpoint, BSK_MyoF_bFGF, in the positive analysis fitting direction relative to DMSO as the negative control and baseline of activity. Using a type of binding reporter, gain or loss-of-signal activity can be used to understand protein changes. […]
The levels of cell surface (or secreted, indicated by the prefix "s") biomarker endpoints were measured by ELISA. Overt cytotoxicity to cells in confluent adherent cultures (all systems other than the BT system) was assessed by measuring total protein levels using sulforhodamine B (SRB) staining in parallel cultures at the time of biomarker measurements, indicated as SRB endpoints. For proliferation assays for adherent cell types, individual cell types are cultured at sub-confluence and relative cell numbers quantified by SRB staining at time points optimized for each system (48 h: 3C and CASM3C systems; 72 h: BT and HDF3CGF systems; 96 h: SAg system). […] Plates were read after 6 h.

[2] = read-out: Collagen IV, COL4A1 (gene 1282); assay: BSK_MyoF_CollagenIV: BioMAP Diversity Plus: MyoF Assay for Collagen IV Biomarker Activity (AID 2284247); conditions: primary human lung fibroblasts
How it was run: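 Primary human lung fibroblasts (MyoF system) dosed 24 h; Collagen IV measured by ELISA. Activity fitted in positive direction against DMSO; cytotoxicity tracked by SRB total-protein staining in parallel cultures.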

[3] = read-out: Plasminogen activator inhibitor-1 (PAI1), SERPINE1 (gene 5054); assay: BSK_MyoF_PAI1: BioMAP Diversity Plus: MyoF Assay for Plasminogen activator inhibitor-1 (PAI1) Biomarker Activity (AID 2284256); conditions: primary human lung fibroblasts
How it was run: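 Primary human lung fibroblasts treated with chemical for 24 h; PAI-1 levels quantified by ELISA relative to DMSO. Cytotoxicity was assessed in parallel cultures by SRB total-protein staining (0.1% SRB after 10% TCA fixation, 560 nm).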

[4] = read-out: Interleukin-8 (IL8), CXCL8 (gene 3576); assay: BSK_MyoF_IL8: BioMAP Diversity Plus: MyoF Assay for Interleukin-8 (IL8) Biomarker Activity (AID 2284261); conditions: primary human lung fibroblasts
How it was run: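 Human lung fibroblast (MyoF system) cultures dosed for 24 h, then IL-8 measured by ELISA. Response taken relative to DMSO; parallel SRB total-protein staining for cytotoxicity.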

Decorin, DCN (gene 1634) = assay: BSK_MyoF_Decorin: BioMAP Diversity Plus: MyoF Assay for Decorin Biomarker Activity (AID 2284265); conditions: primary human lung fibroblasts
How it was run: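 Human lung fibroblast cultures were dosed for 24 h, and decorin was then measured by ELISA. Parallel cultures were stained with sulforhodamine B for total protein as a cytotoxicity check. Gain of signal was fitted relative to DMSO.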

[5] = BSK_MyoF_SRB: Viability Assessment in the BioMAP Diversity Plus: MyoF Assay (AID 2284267); conditions: primary human lung fibroblasts;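 also: total protein by SRB absorbance in parallel cultures as cytotoxicity measure; cells assessed 24 h after compound addition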
How it was run: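 Human lung fibroblasts, 24 h after chemical dosing; total protein measured by 0.1% sulforhodamine B staining after 10% TCA fixation, read at 560 nm, fitted relative to DMSO baseline.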

[6] = read-out: TIMP metallopeptidase inhibitor 1 (TIMP1), TIMP1 (gene 7076); assay: BSK_MyoF_TIMP1: BioMAP Diversity Plus: MyoF Assay for TIMP metallopeptidase inhibitor 1 (TIMP1) Biomarker Activity (AID 2284269); conditions: primary human lung fibroblasts
How it was run: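 Primary human lung fibroblasts, MyoF multiplex system; chemical exposure 24 h; TIMP-1 by ELISA; positive fitting direction vs DMSO control.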

[7] = VALA_TUBHUV_Antagonist_CellCount: Viability Assessment in the VALA Sciences human Umbilical Vein Endothelial Tubule Formation (TUBHUV) Antagonism Assay (AID 2284310; active = hit-call score of the fitted dose curve at least 0.9, where 1 is the maximum)
How it was run: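 HUVEC co-cultured with HDF (1:3) 3 days in 10 ng/ml VEGF, then 3 days with compounds in VEGF medium. Fixed, nuclear stain and CD31 immunofluorescence, imaged; cell counts fitted versus 0.1% DMSO, loss of signal read as lower viability.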

[8] = VALA_MIGHUV2_WoundArea: VALA Sciences human Umbilical Vein Endothelial Cell Migration (MIGHUV) Assay, Area of Scratch Wound after Recovery (AID 2284316; active = hit-call score of the fitted dose curve at least 0.9, where 1 is the maximum)
How it was run: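 HUVEC seeded at 9000 cells/well, scratched after 24 h; test chemical added within 30 min, 6-point concentration response in triplicate (0.1% DMSO vehicle). After 24 h wound recovery, cells fixed and Hoechst-stained nuclei in wound area imaged; Cytochalasin D reference control.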

Measured: AC50

COCC(C)N(C(=O)CCl)c1c(C)csc1C (centres undefined)
active: [3] 20 µM | [4] 10.3 µM
inactive: [1] | [2] | Decorin, DCN (gene 1634) | [5] | [6]

COCc1cnc(C2=NC(C)(C(C)C)C(=O)N2)c(C(=O)O)c1 (centres undefined)
inactive: [7] | [8]
